# Results reported in ChEMBL document CHEMBL4513216, “Probing the Open Global Health Chemical Diversity Library for Multistage-Active Starting Points for Next-Generation Antimalarials” (ACS Infect Dis, 2020).
# Out of some 68,000 compounds screened, about 2,700 (4%) showed an effect of 50% or more. Many of the other results were omitted from the sample, so strong results are more common in it than they were.
# System: Plasmodium berghei
# Assay: Screen against P. berghei liver stage (PbLuc), transformed with Luciferase, at 2uM
# Type: functional, HepG2
# Conditions: tested at 2 uM
row,Structure (SMILES),INHIBITION
1,COC[C@@]12CCO[C@@H]1CCN(C(=O)Cc1ccccc1C)C2,54.56%
2,O=C(CC1CC1)N1CCC2(CC1)CN(c1ncccn1)CCO2,-26.24%
3,CCc1nc(CN2CCCN(C(=O)c3cccn3C)CC2)cs1,-18.39%
4,CCOC1CCC2(CCN(C(=O)c3c[nH]cn3)CC2)c2ccccc21 (centres undefined),28.46%
5,Cc1cc(CN2CCc3nn(C)c(=O)cc3C2)no1,22.34%
6,CC(=O)N1CCC(c2cc(Nc3ncccn3)nc(C)n2)C1 (centres undefined),31.98%
7,O=C1OC2(CCN(C3CCCOC3)CC2)CN1CCc1ccccc1 (centres undefined),-1.27%
8,Cc1cnn(CC2CCCN2C(=O)c2cnc3n[nH]c(C)c3c2)c1 (centres undefined),-27.31%
9,Cc1ccc2[nH]c(C3CCN(C)CC3)nc2c1,-5.34%
10,Cn1cc(CN2C[C@@H]3COC[C@]3(CNC(=O)c3ccccc3)C2)cn1,23.43%
11,CCc1sc(-c2nnc(CNCCn3cccn3)o2)cc1C,-19.27%
12,CN(C)S(=O)(=O)N1CCCC(c2ccncn2)C1 (centres undefined),31.98%
13,NS(=O)(=O)c1cnn(CC(=O)Nc2c(Cl)cccc2Cl)c1,68.04%
14,CCCC12CN3CC(C)(CN(C1)C3c1[nH]c(=O)[nH]c(=O)c1C)C2=O (centres undefined),16.49%
15,CC(=O)N1CCC(c2nccnc2-c2ccc(C(=O)O)cc2)CC1,51.57%
16,CCC1CCCCN1Cc1nc2c(cnn2C)c(=O)[nH]1 (centres undefined),-31.57%
17,CCC(C)N(Cc1ccncc1)C(=O)CCC(=O)OC (centres undefined),-28.11%
18,CCN(CC)S(=O)(=O)N1CCCC1c1cccc(Nc2ncc(C)s2)n1 (centres undefined),56.16%
19,COc1ccnc(NCc2ccccc2Cn2cccn2)n1,-136.67%
20,CCS(=O)(=O)NC1CCCN(c2ccc(F)cc2C)C1=O (centres undefined),-13.11%
21,Cn1cc(CN2CCn3cc(CNC(=O)c4cccn4C)nc3C2)cn1,16.22%
22,COc1cccc2c1N(Cc1nc(C3CC3)no1)CCC2,64.22%
23,CN1CCN(CC2CC2)C(=O)c2cnc(N3CCC(CO)CC3)nc21,-13.87%
24,Cc1ccc(C(O)CNC(=O)Nc2cc(C)nn2C)cc1 (centres undefined),-15.64%
25,O=C(CS(=O)(=O)C1CCCC1)NC1CCCc2cc(OC(F)F)ccc21 (centres undefined),14.88%
26,COc1ccc(CC(=O)N2CCC(c3nncn3C)CC2)cc1F,54%

row,Structure (SMILES),INHIBITION
1,CCc1c(C)nc2ccccc2c1N1CCC(NC(C)=O)CC1,50.59%
2,Cc1ccc(N(C)S(=O)(=O)c2cc(C(=O)O)cs2)cc1,-29.54%
3,Cc1cc(C)c(CNC(=O)NC(C)c2ccc3c(c2)CCC3)c(=O)[nH]1 (centres undefined),50.05%
4,CC(C)NC(=O)[C@@H]1C[C@@H]2CCN(Cc3ccoc3)C[C@H]2O1,0%
5,CCOCc1nnc(NCc2ccsc2)o1,-19.14%
6,CCN1C[C@H]2C3(CCN(C(=O)NC(C)C)CC3)CC[C@@]2(C(=O)NC)C1,45.36%
7,COc1ccc(C2=CCN(C(=O)C3CCC3)CC2)cc1,-17.31%
8,CCCc1nc(CNc2cccc(C(=O)N3CCCC(O)C3)c2)no1 (centres undefined),24.55%
9,Cc1n[nH]c(=O)c2c(NC(=O)CN3CCC(C)CC3)oc(C)c12,26.2%
10,CC(C)CN1CCOC[C@H](Oc2ccc(S(C)(=O)=O)cc2)C1,-36.65%
11,Cn1nc(C(=O)N2CCOCC2)cc1C(=O)Nc1c(Cl)cccc1Cl,13.45%
12,Cc1ccc(CN2CC[C@H]3[C@H](CO[C@H]3CN(C)C)C2)o1,-0.69%
13,C=C/C=c1\c(=C/C)oc2c(NCc3ccccc3)ncnc12,24.34%
14,c1cncc(OCC2CN(Cc3ccsc3)Cc3nccn3C2)c1 (centres undefined),45.82%
15,CN(Cc1cccs1)c1cc(N2CCCC2CO)ncn1 (centres undefined),-25.71%
16,O[C@@H]1C[C@@H](c2nc(-c3ccccc3)no2)N(C2CCOCC2)C1,16.47%
17,CC(C)(C)NC(=O)c1ccn(COc2c(Cl)cccc2Cl)n1,31.42%
18,Cc1nn(C2CCS(=O)(=O)C2)c(O)c1Cc1ccccc1Cl (centres undefined),-0.89%
19,CN(Cc1ccc(F)cc1)C(=O)Cn1nc(-c2ccc(F)cc2)oc1=O,-10.54%
20,CC(C)(C)c1noc(CCCC(=O)NCC2CCS(=O)(=O)C2)n1 (centres undefined),-12.82%
21,COc1ccc(C)c2c1N(C(=O)c1cnc(C)s1)CCC2,18.01%
22,CCOc1ccc(OCCN2CCC(N3CCNC3=O)CC2)cc1,12.81%
23,NC(=O)C(NC(=O)COC1CCCCC1)c1ccccc1 (centres undefined),35.94%
24,COc1ccc(CN2C[C@H]3CCC[C@@H](CN(C)C4CC4)[C@H]3C2)cn1,0.42%
25,O=C(Nc1ccc(F)cc1)N1CCN(Cc2noc(C3CC3)n2)CC1,24.65%
26,CN(C)c1ncccc1CNC(=O)N(Cc1ccccc1F)C1CC1,-20.35%

row,Structure (SMILES),INHIBITION
1,CCc1sc(C(=O)Nc2cnn(CC(N)=O)c2)cc1C,2.51%
2,CCCc1cc(=O)[nH]c(-n2nc(C3CC3)cc2N)n1,-67.99%
3,O=C(O)c1cc2c(nc1N1CCOCC1)CCN(C1CCOC1)CC2 (centres undefined),-51%
4,O=C(c1ccco1)N1CCC2(CCCN(c3ncccn3)C2)C1 (centres undefined),-18.02%
5,CSc1ccc(CNc2ccccc2CN2CCC(O)CC2)cc1,50.03%
6,COCC(NC(=O)c1cnn(C)c1)c1cccc(C(F)(F)F)c1 (centres undefined),31.38%
7,CN(Cc1cccnc1)[C@@H]1CN(C(=O)c2ccno2)[C@@H]2CCCO[C@H]12,-7.88%
8,COc1ccc(S(=O)(=O)NC(=O)COC2CCCC2)cc1,-43.47%
9,Cc1cccc(COC[C@H]2CC[C@H]3[C@H](CCN3C(=O)CC3CC3)O2)n1,9.79%
10,CN(C(=O)Cc1cccs1)C1CCN(c2ccccn2)CC1,16.89%
11,Cc1ccc(CN2CCOC(C)(c3cnn(C)c3)C2)cc1 (centres undefined),21%
12,COCCN(CCN(C)C)C(=O)NC1CC1,-25.13%
13,OCCOCCN1CCCC1c1cccc(Cl)c1 (centres undefined),-17.64%
14,Cc1n[nH]c(C2CN(C(=O)c3cc(C)sc3C)CCO2)n1 (centres undefined),40.13%
15,CCC(Cn1ccc2[nH]c(=O)c(C#N)cc2c1=O)OC (centres undefined),0.03%
16,Cc1ccccc1N1CCCN(C(=O)CCc2ccncc2)CC1,1.42%
17,CC(C1CC1)N(C)C(=O)c1ccc(-n2ncc(C#N)c2N)cc1 (centres undefined),26.2%
18,O=C(NCCCN1CCOCC1)c1ccn(COc2ccc(F)cc2)n1,58.42%
19,CCn1ccnc1CN1CCN(CC(=O)NC(C2CC2)C2CC2)CC1,29.19%
20,Cc1ccc(C(=O)N2CCOCC2)cc1NCc1ccsc1,21.24%
21,Cc1noc(C)c1C(=O)N1C[C@@H]2CC[C@H]1CN(c1cnccn1)C2,20.32%
22,COc1ccc(C(=O)NCCN2CCC(c3cccs3)CC2)cc1OC,66.04%
23,O=C(c1cc(-c2ccco2)nc2c(Cl)cccc12)N1C[C@H]2CNC[C@H]2C1,35.46%
24,COCCNCc1cc2ccc(C)c(C)c2[nH]c1=O,-21.9%
25,CC(C)NC(=O)[C@@]12CCO[C@@H]1CCN(Cc1ccco1)C2,16.63%
26,Cc1ccc(-c2cn(C3CCN(C(=O)[C@H]4CCCO4)CC3)nn2)cc1,74.44%

row,Structure (SMILES),INHIBITION
1,CC(C)CNC(=O)CN1CCCC(c2ccc(C(=O)O)cc2)C1 (centres undefined),50.67%
2,c1cnc(-c2nc(CN3CCN(CC4CC4)CC3)cs2)nc1,24.88%
3,CN(Cc1ccon1)C(=O)CN1C(=O)OC(C)(C)C1=O,70.76%
4,CC(C(=O)Nc1ccc(N2CCCCC2)nc1)n1ccnc1 (centres undefined),-34.5%
5,COCCN1C[C@@H](C(=O)O)[C@H](c2ccccc2C)C1,42.2%
6,CC1CCN(C(=O)C(C)n2cc(Br)cn2)CC1 (centres undefined),20.8%
7,CCN(Cc1cccc(F)c1)Cn1nc(C)c2c(C)onc2c1=O,9.17%
8,CN(C)Cc1nn(C)c2c1CN(S(=O)(=O)c1ccccc1F)C2,32.05%
9,CCc1c(C)nc2cc(C3CCN(Cc4cccnc4)C3)nn2c1O (centres undefined),31.56%
10,CCn1cc(CN2CCCN(C(=O)C3=NN(C)C(=O)CC3)CC2)cn1,59.73%
11,CC1COCCN1Cc1nc(-c2ccc(F)cc2)no1 (centres undefined),-24.5%
12,COc1ccccc1CN1CCC(c2nn(CCN)c3nccnc23)C1 (centres undefined),-6.04%
13,CNS(=O)(=O)c1ccc(C(=O)NCCc2ccccn2)cc1,62.46%
14,CCN(CC)C(=O)COc1ccnc2cc(OC)ccc12,50.42%
15,Clc1ccc2oc(C3CCN(Cc4nc(C5CC5)no4)CC3)nc2c1,10.11%
16,CCN(CC(=O)NCc1nc(C2CC2)no1)Cc1ccc(Cl)cc1,-37.68%
17,CC(C)c1cc(C(=O)NCCN2CCCS2(=O)=O)n[nH]1,-61.61%
18,CC1CCc2nc(O)c(C(=O)NCCCN3CCN(C)CC3)cc2C1 (centres undefined),68.39%
19,Cc1ccc(O)c(C(=O)N2CCOCC2c2c(C)nn(C)c2C)c1 (centres undefined),60.71%
20,O=S1(=O)c2ccccc2C2(CCN(Cc3cccnc3)C2)N1CC1CC1 (centres undefined),30.39%
21,COCCC(=O)N1CCC2(COCc3cnc(-c4cccnc4)nc32)C1 (centres undefined),-20.41%
22,O=C1CC(c2ccccc2)C2(CCN(C(=O)c3cnccn3)CC2)N1 (centres undefined),20.87%
23,O=C(CC1CCCO1)NCc1ccccc1Cn1cncn1 (centres undefined),8.37%
24,NC1CCCCN(Cc2cc(-c3ccccc3OC(F)(F)F)no2)C1 (centres undefined),28.63%
25,Cc1nn(C)c(N(C)C)c1CNCc1ccccc1Cn1cccn1,-40.27%
26,Cc1ccc(-c2nc(CN3CCN(C(=O)C4CC4)CC3)cs2)o1,-21.93%
